Cycloheximide cs = Cycloheximide Counterscreen for Small Molecule Inhibitors of Shiga Toxin; max response, %; 300,000 tested, 12% active; cell reporter, cycloheximide protein synthesis inhibition counterscreen; in the data active = max response mostly above about 13%, no sharp cut-off; inactive = mostly below about 14%; note: read at 38.3 µM for the half of the compounds with a filed dose
HCMV antiviral = qHTS Assay for inhibitors of the human cytomegalovirus (HCMV) | AID 1259415, 2018 | activity change, negative = inhibition, % at 57.5 µM | HFF cells, HCMV-luciferase reporter, 72 h; hits give low values | 410,000 tested, 4.5% active; in the data active = activity change below about -60%; inconclusive = no clear call, values can overlap the other calls; inactive = above about -39%
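Inhibition of viral replication was scored as loss of reporter luminescence in HFFs infected with HCMV-luciferase (MOI 1 PFU/cell) for 72 h; compounds tested at 2 doses, normalized to buffer and Salinomycin controls.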
Pf growth 48h = Primary qHTS for delayed death inhibitors of the malarial parasite plastid, 48 hour incubation. P. falciparum luciferase growth in erythrocytes, 48 h. 310,000 tested, 5.9% active. Potency, µM (titrated, usually from 28.7 µM), hits mostly inhibitors
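Growth was read as firefly luciferase luminescence after a 48 h, 37 C, 5% CO2 exposure of compounds to reporter-bearing P. falciparum cultures (0.1% parasitemia, 2% hematocrit final) in Albumax-supplemented RPMI 1640.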
Shiga inhibitor = A qHTS for Small Molecule Inhibitors of Shiga Toxin | AID 2315, 2010 | Vero cells, Shiga toxin protein synthesis inhibition reporter | 290,000 tested, 9.2% active | inhibition, % at 38.7 µM; in the data active = inhibition mostly above about 28%, no sharp cut-off; inactive = mostly below about 43%
Pf growth 96h = Primary qHTS for delayed death inhibitors of the malarial parasite plastid, 96 hour incubation; Potency, µM (highest dose often 28.7 µM), actives largely listed as inhibitors; 320,000 tested, 6.9% active; P. falciparum luciferase reporter growth, 96 h
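P. falciparum expressing integrated firefly luciferase grown in erythrocytes (2% hematocrit, 0.05% parasitemia final) with compounds for 96 hours at 37 C, 5% CO2. Growth inhibition read as loss of luminescence after adding luciferase detection reagent.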
A number is an active result; - = inactive; ? = inconclusive; . = no result shown; ! = repeats disagree; [ ] = dose if it differs, or a comment. Compounds with a hit are over-represented: about 20% of the library has one in this group of screens. Unless noted, calls come from the whole dose curve; as a rule, active = well fitted inhibition curve with a large enough effect; inconclusive = small, poorly fitted or top-dose-only effect, or another doubt; inactive = no such curve, though single readings can be large or run the other way.

SMILES | Cycloheximide cs | HCMV antiviral | Pf growth 48h | Shiga inhibitor | Pf growth 96h
Nc1[nH]n(-c2ccccc2)c(=O)c1N=Nc1ccc2ncsc2c1 | 40.7 | - | - | 38.2 | -
Cc1ccc(-c2cnc3ccccc3n2)cc1C | 28 | - | - | 63 | ?
Cc1cc(/C=C2\SC(=O)NC2=O)c(C)n1-c1ccc(N2CCOCC2)cc1 | - | - | 10µM | - | ?
CCOC(=O)c1ccc(/C=C2/C=C(c3ccccc3)N(c3ccc(Cl)c(C(=O)O)c3)C2=O)cc1 | - | - | ? | - | 13.1µM
COc1ccccc1NC(=O)NCC(c1ccco1)N1CCCCC1 (configuration not stated) | - | - | - | - | ?
CCN(CC)S(=O)(=O)c1cccc(C(=O)Nc2cc(C)cc(C)c2)c1 | 17 | - | - | 39 | ?
COc1ccc(/C(N)=N/OC(=O)c2ccc3ccccc3c2)cc1OC | . | - | . | . | .
CCOC(=O)c1nn(-c2ccc3c(c2)OCO3)cc1O | 43 | -101 | - | 108 | -
O=C1CCc2cc(S(=O)(=O)NCCC(=O)N3CCN(c4cccc(Cl)c4)CC3)ccc2N1 | - | ? | ? | - | 10.4µM
COCC(=O)N(C)c1nnc(-c2cnccn2)s1 | - | - | - | - | ?
Cc1cc(C)n(-c2ccc(C(=O)Nc3ccccn3)cc2)n1 | 38.1 | - | - | 65.0 | -
CC(NC(=O)CCC(=O)N1CCCCCC1)c1ccccc1 (configuration not stated) | - | - | ? | - | -
COc1cccc(OCc2cc(C(=O)N(Cc3nccn3C)C(C)C)no2)c1 | - | - | - | - | -
CCOc1ccc(C(=O)NCC(c2ccc3c(c2)OCO3)N2CCN(c3ccc(F)cc3)CC2)cc1 (configuration not stated) | . | - | . | . | .
CCNc1nc(NCC)n2c(SC(C)C(=O)c3ccc(C)cc3)nnc2n1 (configuration not stated) | - | ? | ? | - | ?
CN(C)CCn1nnnc1SCC1=C(C(=O)O)N2C(=O)[C@@H](NC(=O)Cc3csc(N)n3)[C@@H]2SC1 | . | . | ? | . | 6.4µM
C[C@H]1[C@@H](NS(=O)(=O)c2cccs2)CC[C@@]23CCCN2C(=O)CCC[C@@H]13 | . | - | . | . | .
Cc1cc(/C=N/NC(=O)CC#N)c(C)n1-c1ccc([N+](=O)[O-])cc1 | - | -91 | - | - | ?
Cc1ccc(/C=C(\C#N)C(=O)Nc2cccc(C)n2)cc1 | - | - | - | - | -
CN(C)CCCN(C(=O)c1ccc2c(c1)CCCC2)c1nc2c(F)cccc2s1 | 16.7 | - | 9.28µM | 23.9 | ?
O=C(O)c1ccc(S(=O)(=O)N2CCc3ccccc3C2)cc1 | - | ? | - | - | 9.28µM
CCOC(=O)c1cc(-c2ccncc2)nc2c1c(C)nn2C | - | - | . | - | 3.29µM
O=C1c2ccccc2NC2CCCCCN12 (configuration not stated) | - | - | - | - | ?
COc1ccc(CN([C@H](CO)CC(C)C)S(=O)(=O)N(Cc2ccccc2)[C@H](CO)CC(C)C)cc1 | . | -89.1 | . | . | .
CCOC(=O)C1CCN(S(=O)(=O)c2ccc(OC)c(OC)c2)CC1 | - | - | . | - | -
SMILES | Cycloheximide cs | HCMV antiviral | Pf growth 48h | Shiga inhibitor | Pf growth 96h
O=C(NCC1CCCO1)c1cc(S(=O)(=O)Nc2ccc(Br)cc2)ccc1Cl (configuration not stated) | - | - | -[1.15 µM] | - | -
Cn1nc([N+](=O)[O-])nc1Oc1ccccc1F | - | - | - | - | 13µM
CCOc1ncccc1C(=O)NCCc1ccc(S(N)(=O)=O)cc1 | - | -67.4 | - | - | -
CC(C)N(Cc1nccn1C)C(=O)c1cc(COc2ccc3ncccc3c2)on1 | - | -71 | - | - | ?
CCOC(=O)c1nn(-c2ccccc2)cc1O | 23 | - | - | 55 | -
COc1ccc(-n2cc(-c3ccccc3)nc2SCC(=O)Nc2ccccc2)cc1Cl | . | - | . | . | .
Cc1ccc(CC(=S)N2CCOCC2)cc1 | - | - | - | - | 13.1µM
CC1Cn2c(nnc2-c2ccccc2O)S1 (configuration not stated) | - | - | . | - | -
O=C(CSc1nc2ccccc2[nH]1)Nc1ccc2c(c1)CCC2 | - | - | - | - | -
O=C(CC(SCCO)c1ccc2c(c1)OCO2)c1cccs1 (configuration not stated) | 29 | - | - | - | ?
CC(NCc1cc(Br)ccc1OCC(=O)NCc1ccccc1)c1ccccc1 (configuration not stated) | - | -76 | ? | - | ?
Cc1cccc(-c2noc(Cc3ccc(Cl)cc3)n2)c1 | 40 | - | - | - | ?
COC(=O)c1ccc(NC(=O)CCc2c(C)nn(-c3ccc(N4CCOCC4)nn3)c2C)cc1 | . | - | . | . | .
Clc1ccc(CN2CCC(Cc3ccccc3)CC2)cc1 | - | - | - | - | 8.3µM
CC(C(=O)N1CCCCC1)N1CCN(S(=O)(=O)c2ccc(Cl)cc2)CC1 (configuration not stated) | . | - | ? | . | ?
CC1(C)Cc2c(cnn2-c2ccccc2)-c2c1c1ccccc1n2CC(O)CCl (configuration not stated) | - | - | 12µM | - | ?
CCCn1c(CCC(=O)Nc2cc(C(=O)OC)cc(C(=O)OC)c2)nc2cccnc21 | . | - | . | . | .
Cc1cc(NC(=O)C(C)C)cc(-c2nc3ncccc3o2)c1O | . | - | . | . | .
CCOC(=O)c1cc(-c2ccc(OC)c(S(=O)(=O)NC3CCCCC3)c2)on1 | . | -69.5 | . | . | .
COc1ccccc1C(C)NC(=O)c1ccc(NC(=O)CC2SC(N3CCCC3)=NC2=O)cc1 (configuration not stated) | . | - | ? | . | ?
Cc1nc(SCc2nc3ccccc3[nH]2)c2oc3ccccc3c2n1 | - | - | ? | - | ?
CC(C)=C(NC(=O)c1ccccc1)C(=O)NCCc1nc2ccccc2[nH]1 | - | - | - | - | -
CCOC(=O)[C@@H]1[C@H]2COc3ccc(Br)cc3[C@@H]2N2C(=O)N(c3ccc(C(F)(F)F)cc3)C(=O)[C@@]12C | - | - | ? | - | 9.28µM
CCC(=O)N1CCCC(C)(C(=O)Nc2ccc(OC)c(F)c2)C1 (configuration not stated) | . | - | . | . | .
CC(C)(C)SCCNC(=O)COc1ccccc1 | 27.4 | - | - | - | -
SMILES | Cycloheximide cs | HCMV antiviral | Pf growth 48h | Shiga inhibitor | Pf growth 96h
CCCCn1c(N)c(N(CC(C)C)C(=O)c2cccc(S(=O)(=O)N(C)c3ccc(C)cc3)c2)c(=O)[nH]c1=O | . | - | 6.6µM | . | ?
O=C(CCSc1nnc(-c2ccc(O)cc2)o1)N1CCOCC1 | - | - | - | - | -
COc1ccc(NC(=O)c2cc(CC(C)C)nc3ccccc23)cc1 | - | -77.2 | ? | - | -
NNC(=O)c1cc2c(ccc3ccccc32)o1 | - | - | - | - | -
COc1ccc(CC(=O)NCCC(C)C)cc1S(=O)(=O)N1CCOCC1 | - | - | - | - | -
CCC1NC(=O)c2cc3ccccc3cc2-n2c1nc1cc(C)cc(C)c1c2=O (configuration not stated) | . | - | . | . | .
CCOC(=O)c1c(C)[nH]c(C)c1C(=O)CSc1nc2ccccc2c(=O)n1-c1ccc(F)cc1 | - | - | ? | - | ?
COc1cccc(NC(=O)C2(S(=O)(=O)c3ccc(Cl)cc3)CC2)c1 | - | - | - | - | -
Cc1ccc(OCC(=O)Nc2ccccc2-c2ccccc2)cc1 | - | - | - | - | -
COc1ccc(C2Nc3ccccc3C(=O)N2c2ccc(C)cc2)cc1Cn1nc(C)c([N+](=O)[O-])c1C (configuration not stated) | 46.6 | - | ? | - | ?

From PubChem BioAssay
